The values below come from PubChem BioAssay (NCATS).

Inconclusive results are not listed. Unmarked numbers belong to inactive results. Active and inactive are the calls of the source. The call rests on the fitted dose curve; in most records, active means well fitted cell-killing curve with a large enough effect; inconclusive means small, poorly fitted or top-dose-only effect; inactive means flat fitted curve, though single readings scatter. Bridge positions count the residues as written; N and C are the ends. Square brackets hold non-standard residues; d marks the D form. Peptide text beside a SMILES is read from it. * marks the point of attachment. ξ: configuration not given here. Octanoyl(6-Me) = CCC(C)CCCCC(=O)*; ξThr(3R) = C[C@@H](O)C(N)C(=O)O; dDab = NCC[C@@H](N)C(=O)O; Dab = NCC[C@H](N)C(=O)O
Potency means the concentration at half of the fitted maximal effect.

The nature of the assay: Quantitative highthroughput screen to assess conditional lethalithy of P12 Ichikawa cells grown in RPMI1640 with untreated serum (RPMI+s) (AID 1963881). Further: nearly all actives have a fitted effect of over 35% in size.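 On viability: 100% = DMSO wells and 0% = empty wells without cells.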 The settings on record: ATP luminescence, 48 h; Potency: viability; series mostly up to 45.8 µM; viability: at the top concentration. An outline of the steps: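 Each medium arm—HPLM with 10% dialyzed FBS, or RPMI1640 with 5 mM glucose and 10% untreated or dialyzed FBS—was screened against an 11-point, 3-fold compound titration for 48 h at 37 °C, with CellTiter-Glo luminescence as endpoint.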
With `Cc1ccc(S(=O)(=O)Nc2nc3ccccc3nc2Nc2ccc3nsnc3c2)cc1`, the Potency is 4070 nM (active).

As for `Cc1cc(O)c2c(c1)C(=O)c1cccc(O)c1C2=O`, the “viability” value is 78.1%.

For the compound `O=C(NCCCNc1nc(Nc2cccc(NC(=O)N3CCCC3)c2)ncc1I)c1cccs1`, the “viability” value was 93.9%.

For the compound `CCc1cccc2c3c([nH]c12)C(CC)(CC(=O)O)OCC3` (centres undefined), the “viability” value is 95.2%.

As to `CC(C)C[C@@H](N)[C@H](O)C(=O)N[C@H](C(=O)N[C@H](C(=O)N[C@@H](CC(=O)O)C(=O)O)C(C)C)C(C)C`, the “viability” value was 96.5%.

Take `CN1CCN(CCCN2c3ccccc3Sc3ccc(C(F)(F)F)cc32)CC1`: the Potency was 11800 nM (active).

As to `Cc1c(C(=O)Nc2ccc(N3C[C@@H](C)O[C@@H](C)C3)nc2)cccc1-c1ccc(OC(F)(F)F)cc1`, the Potency was 4180 nM (active).

`c1cc(OCCN2CCCCC2)cc(-c2n[nH]c3ccc(-c4ncn[nH]4)cc23)c1`: the “viability” value is 93.2%.

Turning to `NC(=O)c1cccc(-c2cc(Nc3ccc(OC(F)(F)F)cc3)ncn2)c1`, the “viability” value was 80.5%.

Take `O=C(O)C1CCCN(CCC=C(c2ccccc2)c2ccccc2)C1` (centres undefined): the “viability” value is 104%.

Consider `CCC(C)CCCCC(=O)N[C@@H](CCN)C(=O)NC(C(=O)N[C@H](CCN)C(=O)N[C@@H]1CCNC(=O)C([C@@H](C)O)NC(=O)[C@@H](CCN)NC(=O)[C@@H](CCN)NC(=O)[C@@H](CC(C)C)NC(=O)[C@H](Cc2ccccc2)NC(=O)[C@H](CCN)NC1=O)[C@@H](C)O` (stereo partly drawn) ({Octanoyl(6-Me)}-[Dab][ξThr(3R)][dDab][dDab][Dab]F[dL][dDab][dDab][ξThr(3R)]; lactam 4-C), for which the “viability” value is 106%.

`COc1c(N2CCNC(C)C2)c(F)cc2c(=O)c(C(=O)O)cn(C3CC3)c12` (centres undefined): the “viability” value is 71.3%.

On to `COC(=O)[C@H](CCCN=C(N)N)NS(=O)(=O)c1ccc(C)cc1`, for which the “viability” value was 83.7%.

As to `CN(C)Cc1ccc(-c2nc3cccc4c3n2CCNC4=O)cc1`, the “viability” value was 102%.

On to `CC(C)(C)C(=O)OCOP(=O)(COCCn1cnc2c(N)ncnc21)OCOC(=O)C(C)(C)C`, for which the Potency is 332 nM (active).

Consider `CCS(=O)(=O)c1cccc(-c2cc(C(=O)NC3CCN(C)CC3)c(C)c3[nH]c4ncc(C)cc4c23)c1`, for which the Potency is 235 nM (active).

In the case of `O=C(Nc1cccc(Cl)c1)Nc1ncc(CCNc2ncnc3ccsc23)s1`, the Potency was 418 nM (active).

With `COc1ccccc1OCCNCC(O)COc1cccc2[nH]c3ccccc3c12` (centres undefined), the “viability” value is 98.3%.

For the compound `NCCc1ccc(O)c(O)c1`, the “viability” value was 92.6%.

With `NC1CCC(N[C@@H]2C[C@H]2c2ccccc2)CC1` (some centres undefined), the “viability” value is 90.2%.

Consider `C[C@@H](NC(=O)c1ncnc(N)c1Cl)c1ncc(C(=O)Nc2cc(C(F)(F)F)c(Cl)cn2)s1`, for which the “viability” value is 82.2%.

With `Clc1ccc2c(c1)C(N1CCNCC1)=Nc1ccccc1O2`, the “viability” value was 96.6%.

As for `OCc1ccc(-c2ccc(-c3ccc(CO)s3)o2)s1`, the “viability” value is 98.4%.

In the case of `CN1CCC(=C2c3ccccc3CC(=O)c3sccc32)CC1`, the “viability” value was 102%.
